Source: PubChem BioAssay (NCI)
“And” between values parts separate entries of the source, which are not always exact repeats. Identical values can stand only once. Compounds without any hit were thinned out: in the full panel of roughly 83,000, 20% have a hit.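 A percent growth of 40 corresponds to 60% growth inhibition; 0 means no net growth; -100 means all cells died. Active threshold: below 10.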 A number with no mark means an inactive call. The source made the active and inactive calls.

What follows are compounds tested on HL-60(TB) leukemia (assay: NCI-60 one-dose screen, 48 h (100 = growth as untreated, 0 = no growth, -100 = all killed)). Details: 10 µM unless noted.
In the case of `Nc1n[nH]c2cccc(C#Cc3cccc(C(=O)Nc4cc(C(F)(F)F)cc(C(F)(F)F)c4)c3)c12`, the growth is reported as 39.7%.
`O=C(Nc1cccc(-n2cc(-c3ccncc3)c(-c3ccc(O)c(Cl)c3)n2)c1)Nc1ccc(Cl)c(Cl)c1` was tested, and the growth was -13.2% (active).
`COc1cccc(NC(=O)[C@H](C(C)C)n2c(=O)[nH]c3ccccc3c2=O)c1` was tested, and the growth was 86.2%.
With `Cc1cccc(C)c1NC(=O)CSC(=S)N1CCCCC1` the growth was 73.2%.
In the case of `CC[C@@H](C)/C=C(C)/C=C/C(O)=C1\C(=O)N[C@@H](Cc2ccc(OC(=O)[C@@](OC)(c3ccccc3)C(F)(F)F)cc2)C1=O`, the growth is reported as 8.34% (active).
In the case of `N#Cc1cnn2c(-c3ccc(Cl)cc3)nc(NC3CC3)nc12`, the growth is reported as 98.2%.
`COC(=O)[C@H]1[C@H]2C[C@@H]3c4[nH]c5cc(OC)ccc5c4CCN3C[C@H]2C[C@@H](OC(=O)/C=C/c2cc(OC)c(OC)c(OC)c2)[C@@H]1OC` was tested, and the growth was -40.1% (active).
In the case of `S=C(S)N1CCCC1`, the growth is reported as 114% and 110%.
Work on `CN(C)CCCn1c2c(c3cc(-c4cccc(S(N)(=O)=O)c4)ccc3c1=O)C(=O)c1ccccc1-2` yielded a growth of 93.2%.
With `CCC1=C[C@]2(C3CC(=O)N(c4ccccc4)C3=O)CC(C(C)(C)C)C[C@@H]2[C@@H]2C(=O)N(c3ccccc3)C(=O)[C@H]12` (stereo partly specified) the growth was 84.1%.
For `COc1cc(CN2CCC(N3CCCC3=O)c3ccccc32)cc(OC)c1OC` (stereo unspecified), the growth was 56.4%.
In the case of `CCOC(=O)C(=Cc1ccc(Br)cc1)C(=O)OCC`, the growth is reported as -41.8% (active).
With `c1ccc(CNc2nc(Nc3ccc(-c4nc5ccccc5[nH]4)cc3)c3cn[nH]c3n2)cc1` the growth was -4.71% (active).
For `c1ccc(OCC[P+](c2ccccc2)(c2ccccc2)c2ccccc2)cc1`, the growth was -19.4% (active).
In the case of `CCc1ccc(Oc2c(-c3ccc(OCc4ccc(Cl)cc4)cc3O)n[nH]c2C(F)(F)F)cc1`, the growth is reported as -6.99% (active).
With `COc1cc(-c2csc(NC(=O)c3cc(-n4cnc(C)c4)cc(C(F)(F)F)c3)n2)cc(OC)c1OC` the growth was 61%.
`Cc1ccc(S(=O)c2ccc([N+](=O)[O-])c3nonc23)cc1` (stereo unspecified) gave a growth of 33.2%.
In the case of `CCN(CC)CCc1nc(-c2ccccc2)no1`, the growth is reported as 104%.
Compound `Nc1c2c(nc3ccc(Br)cc13)CC(c1ccccc1)CC2=O` (stereo unspecified) has a growth of 10.7%.
`O=C(c1ccccc1)[C@H]1[C@@H]2CCCN2[C@]2(C(=O)Nc3ccc(F)cc32)[C@]12C(=O)Nc1ccccc12` gave a growth of 68.3%.
With `CC(C)CC(CC1=CCC2CC1C2(C)C)C1=C(O)C(C)(C)C(=O)C(C)(C)C1=O` (stereo unspecified) the growth was -45.3% (active).
With `COc1ncc(-c2ccc3ncnc(Nc4cccc(Cl)c4)c3c2)cc1NS(C)(=O)=O` the growth was 19.1%.
For `COc1cc(C2CC(c3ccc(Nc4nc(NCCO)nc(N5CCOCC5)n4)cc3)=NN2c2cc(Cl)cc(Cl)c2)cc(OC)c1OC` (stereo unspecified), the growth was 44.9%.
With `CCn1c(Cc2ccccc2Nc2c(Cl)cccc2Cl)nnc1SCC(=O)Nc1ccccc1C(F)(F)F` the growth was 86.9%.
In the case of `O=C(NNc1ccccc1)OCc1ccccc1`, the growth is reported as 5.98% (active).
With `CC(=O)c1c(O)c(C)c(O)c2c1OC1=CC(=O)/C(=C(/C)N)C(=O)C12C` (stereo unspecified) the growth was 84.4%.
In the case of `Nc1nc2c(c3cnccc13)C(c1cccc(Br)c1)Cc1cnccc1-2` (stereo unspecified), the growth is reported as 3.01% (active).
`Cc1ccc2cccc(Oc3ccc(Nc4ncnc5onc(-c6ccccc6)c45)cc3)c2n1` showed a growth of 94.9%.
`CSc1nc2c(c(=O)[nH]1)N=C1c3ccccc3C(=O)C1C(c1ccccc1)N2` (stereo unspecified) was tested, and the growth was -34.8% (active).
With `COc1cc(-c2cncn2-c2ccc(-c3nc4ccc(F)cc4s3)cc2)ccc1F` the growth was 53.1%.
`COc1cc2nc(-c3ccc(C(F)(F)F)cc3)cc(OCCN3CCC(O)CC3)c2cc1OC` gave a growth of 68.6%.
For `COc1ccc(-c2c(N)noc2-c2cc(OC)c3c(c2)OCCO3)cc1`, the growth was -30.8% (active).
`OC(COc1cccc2ccccc12)CN1CCN(c2ccc(Cl)cc2)CC1` (stereo unspecified) was tested, and the growth was 55.5% and 75.2%.
With `COc1ccc(C(=O)N2N=C(c3ccc(F)cc3)CC2c2cn(-c3ccccc3)nc2-c2ccccc2)cc1` (stereo unspecified) the growth was 32.5%.
With `O=C1N/C(=N/O)S/C1=C/c1cn(-c2ccccc2)nc1-c1ccccc1` the growth was 117%.
`CC(C)C(C)(C)C(=O)C(C)(C)C(C)(C)C` showed a growth of 135%.
